Tau fibril ThT: blocks human tau fibril formation measured by thioflavin T; AID 1460; recombinant tau K18 P301L, heparin-induced fibrillization, ThT fluorescence; 270,000 tested, 2.1% active; P10636; Potency, µM (titrated, usually from 57.4 µM), inactives show top-dose activity, negative = inhibition, hits mostly inhibitors; note: potency is the fitted concentration of half-maximal effect; nearly all actives have a fitted effect of over 55% in size
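Fibril formation assay: tau K18 P301L at 15 uM with trace Alexa 594 label, heparin inducer 20 uM, pH 7 sodium acetate buffer, 37 C for 6 hr; endpoint ThT signal.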
Tau fluor cs: counter-screen for tau fibril formation inhibitors | tau K18 P301L (four-repeat tau fragment) Alexa594 fluorescence, heparin fibrillization | Potency, µM (titrated, usually from 57.7 µM), inactives show at the top dose activity change, negative = decrease | 280,000 tested, 0.93% active | AID 1463; note: potency is the fitted concentration of half-maximal effect; nearly all actives have a fitted effect of over 55% in size
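Human K18 P301L tau (15 uM unlabeled plus 0.24 uM Alexa 594-labeled, final) in 100 mM sodium acetate pH 7 was mixed with compound and 20 uM heparin and incubated 6 hr at 37 C.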
Tau fibril FP: blocks human tau fibril formation measured by polarization | 280,000 tested, 0.39% active | P10636 | K18 P301L tau heparin fibrillization, Alexa594 FP, 6 h | Potency, µM (top dose mostly 57.7 µM), for inactives: top-dose activity, negative = inhibition, most hits filed as inhibitors | AID 1468; note: potency is the fitted concentration of half-maximal effect; nearly all actives have a fitted effect of over 55% in size
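Read-out: fluorescence polarization of Alexa 594-labeled tau (0.24 uM), 555 nm excitation, 632 nm emission. Mixtures held 15 uM unlabeled K18 P301L, compound and 20 uM heparin, pH 7 acetate buffer, incubated 6 hr at 37 C.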
USP1-UAF1 inh: blocks the human USP1/UAF1 deubiquitinase complex. O94782. Potency, µM (series often up to 57.1 µM), for inactives: at the highest dose activity change, negative = inhibition, usual class: inhibitors. 390,000 tested, 0.23% active. recombinant USP1/UAF1, Ub-Rhodamine cleavage fluorescence; note: potency is the fitted concentration of half-maximal effect; nearly all actives have a fitted effect of over 60% in size
Target sequence (O94782 whole entry, looked up): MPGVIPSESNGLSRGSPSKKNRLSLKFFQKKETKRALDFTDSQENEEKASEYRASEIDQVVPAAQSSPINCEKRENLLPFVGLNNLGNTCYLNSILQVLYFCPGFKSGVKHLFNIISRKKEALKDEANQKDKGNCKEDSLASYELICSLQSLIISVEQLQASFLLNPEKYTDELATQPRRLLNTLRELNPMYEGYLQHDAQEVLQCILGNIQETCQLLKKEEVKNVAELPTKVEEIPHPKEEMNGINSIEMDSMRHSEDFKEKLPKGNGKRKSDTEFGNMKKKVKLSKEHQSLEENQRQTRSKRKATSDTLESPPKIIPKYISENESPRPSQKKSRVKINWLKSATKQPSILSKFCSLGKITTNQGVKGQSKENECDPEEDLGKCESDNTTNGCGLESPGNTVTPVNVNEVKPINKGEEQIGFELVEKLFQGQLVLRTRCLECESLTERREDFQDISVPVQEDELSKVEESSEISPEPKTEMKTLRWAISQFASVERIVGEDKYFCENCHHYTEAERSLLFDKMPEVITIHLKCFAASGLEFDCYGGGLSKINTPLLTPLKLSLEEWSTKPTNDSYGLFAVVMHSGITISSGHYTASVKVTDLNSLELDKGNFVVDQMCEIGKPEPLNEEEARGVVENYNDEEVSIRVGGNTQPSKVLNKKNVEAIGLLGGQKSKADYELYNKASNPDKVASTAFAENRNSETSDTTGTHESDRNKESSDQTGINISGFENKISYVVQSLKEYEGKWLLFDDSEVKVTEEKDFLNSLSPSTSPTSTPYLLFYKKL
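In this screen, compounds sit with the deubiquitinase complex (1nM) for 15 min at room temperature before Ub-Rho is added at 150nM final. Fluorescence rise is then followed for 6 reads every 60 seconds.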
FBPA coupling cs: inhibits coupling enzyme system, counter-screen for aldolase hits; coupling enzyme system counterscreen, AmpLite Red fluorescence; activity change, negative = inhibition, % at 58.2 µM, hits read low; 290,000 tested, 0.67% active; AID 2472; in the data active = activity change below about -30%
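Activity here indicates interference with the coupling reaction, not aldolase inhibition. Compounds at 57.5 uM final met coupling enzymes for 10 min at RT; substrate and AmpLite Red detection followed, with a 525/598 nm fluorescence read after 20 min.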
Starred values were filed as active, the others as inactive; u = inconclusive; x = not tested or not shown; [ ] = dose if it differs, or a comment. Rows were chosen to be rich in hits. Some 2.3% of all compounds tested hit in one or more screens of this group. Unless noted, calls come from the whole dose curve; as a rule, active = well fitted curve in the direction sought with a large enough effect; inconclusive = small, poorly fitted or top-dose-only effect, or another doubt; inactive = no such curve, though single readings can be large; an effect the other way counts as inactive or inconclusive. % is set by controls: 0 for no effect and ±100 for the full control effect.

SMILES	Tau fibril ThT	Tau fluor cs	Tau fibril FP	USP1-UAF1 inh	FBPA coupling cs
Oc1c(Cl)cc(Cl)cc1/C=N/NC(=S)NC1CC2C=CC1C2 (centres undefined)	u	28µM*[quencher]	7%	-12%	6
CCC(C(=O)Nc1ccccc1OC)n1c(C(=O)OC)cc2sc(Cl)cc21 (centres undefined)	-6%	-30%	-16%	-9%	x
COc1ccc(N/C(=C(/C(Cl)=C(Cl)Cl)[N+](=O)[O-])n2nnc3ccccc32)cc1OC	14µM*	u	u	x	-29
COC(=O)CC1c2ccccc2C=C(/C=C/c2ccc3c(c2)OCO3)N1C(=O)OC (centres undefined)	-1%[11.5 µM]	-5%[11.6 µM]	4%[11.6 µM]	x	0
COCC(=O)NCCSc1c(C)[nH]c2ccccc12	2%	5%	2%	0%	-1
O=C(N/N=C/c1c[nH]c2ccccc12)c1ccccc1	x	x	x	-19%	0
O=C(NNC(=O)c1ccco1)c1ccc(NS(=O)(=O)c2cccs2)cc1	x	x	x	0%	x
CCn1cc2nc(SCC(=O)Nc3ccc(OC)cc3OC)n(Cc3ccc(Cl)cc3)c(=O)c2n1	-16%	-23%	9%	-20%	x
CC(C(=O)NC1CCCC1)N1CCN(S(=O)(=O)c2ccc(C(C)(C)C)cc2)CC1 (centres undefined)	x	x	x	-2%	x
O=C(CCCN1C(=O)/C(=C/c2ccco2)SC1=S)Nc1cccc(C(=O)O)c1	16µM*	-18%	-14%	-26%	-15
O=C(OCn1ncc(Br)c(Br)c1=O)c1c(F)cccc1F	7.1µM*	-18%	u	x	0
CCN(CC)S(=O)(=O)c1ccc(/C=C/C(=O)Nc2ccc(N3CCOCC3)cc2)cc1	16µM*	32µM*[quencher]	u	-1%	0
CCn1ccc2cc(S(=O)(=O)N3CCCN(C(=O)Nc4ccccc4OC)CC3)ccc21	-5%	-9%	0%	-19%	x
CCOc1ccc(C(=O)c2ccc(OC)c(O)c2O)cc1	16µM*	u	u	x	-24
Cc1cc(C)c2oc(-c3ccc(C)c(NC(=O)/C=C/c4ccco4)c3)nc2c1	-20%	-14%	-14%	-23%	x
O=C(Nc1nnc(S(=O)(=O)N2CCCCC2)s1)c1ccc(Cl)cc1	2µM*	-27%	4%	-4%	-14
O=C(Cn1c(=O)n(Cc2nc(-c3ccccc3)no2)c(=O)c2cc3c(cc21)OCO3)Nc1cccc(C(F)(F)F)c1	u	-9%	10µM*	-16%	x
CCCOC(=O)c1ccc(Oc2c(-c3ccc(OCC)cc3O)n[nH]c2C)cc1	-13%	7.9µM*[quencher]	u	-23%	-9
COc1ccccc1NS(=O)(=O)c1cccc(NC(=O)Nc2ccc(Cl)cc2)c1	7%	u	28µM*	-16%	-5
C[C@H](CO)N1C[C@H](C)[C@@H](CN(C)C(=O)NC2CCCCC2)Oc2ncc(Br)cc2C1=O	x	x	x	-25%	x
O=C(N=Nc1c(O)[nH]c2ccc(Br)cc12)c1ccccc1-n1cccc1	u	14µM*[quencher]	u	-18%	2
Nc1ncc(Br)cc1N=Cc1ccccc1	u	-8%	-4%	-14%	-48*
O=C1CCCCC/C1=N/Nc1ccc(OCc2ccccc2)cc1	11µM*	u	4%	-11%	2
COc1ccc(C2N(c3ccc(C)cc3)CCN2c2ccc(C)cc2)cc1O	u	25µM*[quencher]	12%	-10%	-2
Cc1ccc(-n2nnnc2C(Cl)(Cl)c2nnnn2-c2ccc(C)cc2)cc1	8.9µM*	-19%	16µM*	-18%	2
SMILES	Tau fibril ThT	Tau fluor cs	Tau fibril FP	USP1-UAF1 inh	FBPA coupling cs
Fc1ccc(NC(=S)Nc2cccc3cnccc23)cc1	7.9µM*	u	u	-21%	-51*
Cc1ccc(S(=O)(=O)c2nc(S(=O)(=O)c3ccc(C)cc3)c(NCCCOC(C)C)s2)cc1	-6%	-17%	2%	-5%	x
O=C(CSc1nc2ccccc2[nH]1)N=Nc1c(O)[nH]c2ccccc12	14µM*	u	-13%	2%	2
NC(=O)c1csc(-c2ccncc2)n1	-4%	-6%	-12%	0%	3
O=C(COC(=O)c1cnccn1)c1ccc([N+](=O)[O-])cc1	16µM*	-19%	u	-14%	0
COc1ccccc1/C=N/NC(=O)CO	-12%	-9%	-5%	-19%	-2
Cc1onc(-c2ccccc2)c1C(=O)N1CCC(CO)(Cc2ccccc2)CC1	x	x	x	-21%	0
Cc1cc2ccccn2c1C(=O)c1ccc(NN)c([N+](=O)[O-])c1	10µM*	u	4%	-25%	-4
CC(=O)Oc1ccc2c(c1)C(=O)CCCCCC(=O)O2	x	x	x	1%	x
CCc1nc2nc(C)cc(Nc3cc(Cl)ccc3OC)n2n1	-3%	-4%	-1%	6%	x
Cc1cc(C(=O)CSc2nnc(N)s2)c(C)n1Cc1ccco1	-8%	-9%	0%	-14%	-3
CN1CCN(NS(=O)(=O)c2ccc(Cl)s2)CC1	18µM*	-25%	u	0%	0
Nc1nnc2c(n1)CCCC2	u	u	u	16µM*	-30*
CCN1CCN(Cc2ccc(NC(=O)c3cc(NC(=O)c4cc(-c5ccc(OC)cc5)n[nH]4)cc(OC)c3)cc2C(F)(F)F)CC1	u	u	28µM*	-17%	0
COc1cc(/C=N/NC(=O)CSc2cc(C)c(Br)cc2C)ccc1O	u	25µM*[quencher]	1%	-20%	0
O=c1c(-c2c(O)cc(O)c3c(=O)cc(-c4ccc(O)cc4)oc23)c(-c2ccc(O)cc2)oc2cc(O)cc(O)c12	16µM*	u	u	3%	-2
O=C(O)c1cccc(Cl)n1	0%	0%	-2%	-19%	0
COCCn1c(=O)c(-c2ccc(Cl)cc2)nc2cnc(OC)nc21	x	x	x	x	-4
S=C(c1ccc(-c2ccc(Br)cc2)o1)N1CCOCC1	x	-25%	-5%	-9%	-2
COCCNC(=O)CSc1nc2ccccc2c(=O)n1CCC(=O)N1CCN(c2ccccc2)CC1	-3%	-7%	5%	-4%	1
Cc1ccc(N=C2NC(=O)/C(=C/c3cn(C)c4ccccc34)S2)cc1C	4µM*	u	15%	u	-2
O=C1c2ccccc2C(=O)C1c1nccc2ccccc12	1.4µM*	-18%	-8%	-11%	-5
Cc1cc(S(=O)(=O)N2CCCC2)ccc1OCC(=O)Nc1ccccc1	x	x	x	-5%	x
CCN(CC)C(=O)c1sc(NC(=O)C(C)Sc2nc(-c3ccccc3)cc(C(F)(F)F)n2)c(C(=O)OC)c1C (centres undefined)	25µM*	-26%	u	3%	x
